The values below come from PubChem BioAssay (NCI).

About 83,000 compounds went through this panel and 20% of them were active in at least one assay; those are over-represented in the sample as a whole.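 Activity criterion: percent growth below 10, measured after cells in 96-well plates were exposed to a single compound concentration for 48 hours.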 Values without a mark were called inactive. Active and inactive are the calls of the source.

This experiment deals with SNB-75 CNS. The experiment in a line: NCI-60 one-dose screen, 48 h (100 = growth as untreated, 0 = no growth, -100 = all killed). The following applies: 10 µM unless noted.
As to `CC/C(=C(/c1ccc(Cl)cc1)c1ccc(OCCN2CCCC2)cc1)c1ccc(OC)cc1`, the growth was 103%. The value for `Nc1ncnc2c1N=C(c1ccc(Cl)cc1)CC(c1ccc3c(c1)OCO3)N2` (stereo not given) was 85.7%; that for `N=C(N)c1ccc(-c2ccc(-c3ccc(F)cc3)o2)o1` was 20%. The value for `CCCCC(=O)c1ccco1` was 86.8%. The value for `C/C(=C(/c1ccc(Cl)cc1)c1ccc(OCCN2CCCC2)cc1)c1ccc(Cl)cc1` was 115%; that for `COC(=O)c1c2c(c[n+]([O-])c1C)C(=O)C(NCc1ccccc1)=CC2=O` was -97.9% (active); that for `Fc1ccc(-c2nn(-c3ccccc3)cc2-c2nc3ccccc3o2)cc1` was 119%. Consider `COc1ccc2c3c([nH]c2c1)C(=O)c1nc(C)ccc1C3=O`, for which the growth was -4.19% (active). For `CCN(C(=O)N1CCN(c2cc3c(cc2F)c(=O)c(C(=O)O)cn3C2CC2)CC1)c1nc(-c2ccc(Cl)cc2)cs1` the value was 28.9%; for `CCCNC(=O)Oc1ccc(/C(=C(/C)Cc2ccc(OC)cc2)c2ccc(OCCCN(C)C)cc2)cc1`, 80.8%. The value for `CC(=O)OCc1nc(C#N)c(N(C)C)o1` was 81.5%; that for `Cn1ccnc1C(=O)C(=O)Nc1ccc(CC(=O)Nc2ccccc2)cc1` was 92.2%; that for `O=C(CN1C(=O)CCC1=O)Nc1ncc(Cc2ccc(F)cc2)s1` was 94.3%. The value for `CNc1nc(S(=O)c2ccc(C#N)cc2)nc2ccccc12` (stereo not given) was 60.5%. On to `Cn1c(-c2ccc(Br)cc2)c(O)c(=O)c2c(F)cccc21`, for which the growth is 92.2%. For `CCN(CC)CCCN1C(=O)c2c(c(C)c3c(oc4cc(O)ccc43)c2C)C1=O` the value was 124%; for `Cn1ccc2c3c(ccc21)CC3=O`, 97.7%; for `O=C1N[C@@H]2NC(=[N+]3CCOCC3)N[C@@H]2N1`, 94.5%. For `CCCCCOc1ccc(C(=O)/C(Br)=C/C(=O)O)cc1` the value was 73.8%. For `O=C(/C=C/c1ccccc1)c1cccc(OCCCOc2cccc(C(=O)/C=C/c3ccccc3)c2)c1` the value was 93.9%. As to `O=C(Cc1ccccc1)Nc1nc(O)c(/C=C2\C(=O)C=Cc3ccccc32)s1`, the growth was 95.5%. The value for `Nc1c(C(=O)Nc2ccncc2)sc2nc3c(cc12)CCCCCC3` was 84.2%; that for `COc1ccc(C(=O)Nc2cccc(C3CC(=O)c4c(cc(OC)c(OC)c4OC)O3)c2)cc1` (stereo not given) was -11.4% (active).

With `O=C(c1cc2ccccc2o1)c1nn(-c2ccccc2)/c(=N/N=Cc2cn(-c3ccccc3)nc2-c2cc3ccccc3oc2=O)s1`, the growth is 97.2%. The value for `CCCCCCCCCCCCCCCCCCOc1ccccc1CC(=O)NCC[N+]1(C)CCCC1` was 45%; that for `O=C(CSc1nc(-c2ccccc2)[nH]c1S(=O)(=O)c1ccccc1)NC1CC1` was 98.1%; that for `CC(C)N1CCN(Cc2ccc3c(NNC(=O)c4ccccc4)nc4cc(F)ccc4n23)CC1` was 54.7%. The value for `O=S(=O)(NCCCNc1nccc(-c2c(-c3ccc(F)c(O)c3)nc3occn23)n1)c1ccccc1` was 96.8%; that for `COc1cc(-c2csc(NC(=O)c3cc(-n4cnc(C)c4)cc(C(F)(F)F)c3)n2)cc(OC)c1OC` was 78.6%; that for `COc1cc2c(c(OC)c1OC)CCC(c1cccc(C(=O)Nc3cccc(Br)c3)c1)O2` (stereo not given) was 69%. The value for `Cc1nn(-c2ccccc2)c(Oc2ccccn2)c1-c1nc2ccccc2s1` was 97%; that for `CSc1nnc(-c2cnn3c2NC(c2ccccc2)C3)n1-c1ccc(C(F)(F)F)cc1` (stereo not given) was 66.7%.

For the molecule `Cc1ccc(-c2cc(-c3ccc(Cl)cc3)nc(NC(=O)c3cccnc3)n2)cc1`, the growth is 99.8%. For `CC1=C(C(=O)OC(C)C)C(c2ccc3c(c2)OCO3)NC(=S)N1` (stereo not given) the value was 95.2%; for `CCOC(=O)c1c2c(n3ccc(C)cc13)C(=O)c1ccccc1C2=O`, 100%; for `O=S(=O)(NCCNc1cc(-c2c(-c3cccc(O)c3)nc3sccn23)ccn1)c1ccc(C(F)(F)F)cc1`, 38.3%. Regarding `Cc1nc2ncnc(Cl)c2[nH]1`, the growth is 89.1%. For `N#Cc1nn(-c2cc(=O)[nH]c3ccc(Cl)cc23)c(N)c1C#N` the value was 113%; for `C#COc1cccc(Nc2ncnc3ncc(NC(=O)CCl)cc23)c1`, 49.5% [6.25 µM].

In the case of `COC(=O)[C@]1(C)CCC[C@]2(C)[C@H]3C[C@H]4C(C(C)C)=C[C@]3(CC[C@H]21)[C@H]1[C@@H]4[C@@H](OCCC#N)CC[C@@H]1OCCC#N`, the growth was 75.6%.
